# Pf Dd2 inh: inhibitors of Plasmodium falciparum Dd2 growth | P. falciparum Dd2 growth, SYBR Green, 72 h | Potency, µM (highest dose often 28.9 µM), for inactives: top-dose activity, negative = inhibition, hits mostly inhibitors | hit rate 4.3% among 120,000 | AID 1347417; active = well fitted inhibition curve with a large enough effect;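 also: plate controls were DMSO vehicle for no effect and reference drug for full effect; nearly all actives have a fitted effect of over 65% in size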
#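 Readout: SYBR Green fluorescence, 485 nm excitation, 535 nm emission, after ~16 h lysis at 37C. Before that, Dd2-infected red cells (2.5% hematocrit) grew 72 h with compound, 29 uM top final concentration.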
# Starred values were filed as active, the others as inactive; i = inactive; [ ] = dose if it differs, or a comment. This is one part of a sample in which hits are shown more often than they occur. Potency is read from the fitted curve at half-maximal effect.
SMILES,Pf Dd2 inh
O=C(c1nccc2ccccc12)N1CCC(Cc2nc(C3CC3)n[nH]2)C1 (configuration not stated),i
CCNC(=O)c1cccc2c1CCN2C(=O)Nc1ccc(C)cc1,i
O=C1OCCCN1CCNc1ccc(-c2nc(-c3ccccc3F)no2)cn1,i
O=C(NC[C@H]1Cn2cc(-c3ccc4c(c3)OCCCO4)nc2CO1)c1ccc2c(c1)OCO2,i
Nc1ccc(-c2ccc(OCCn3ccnc3)cc2)cn1,i
Cc1ccc(S(=O)(=O)N2CCC(n3cnnc3C)CC2)cc1Cl,-16.5%
CCN1c2cc(C(=O)Nc3cccc(F)c3)ccc2C(=O)N2CCCCC21 (configuration not stated),-5.3%
CC(C)N1CCN(C(=O)CCC[C@@H]2[C@H]3CCCN4CCC[C@@H](CN2C(=O)c2cccnc2)[C@@H]34)CC1,7.8%
COc1ccccc1NC(=O)N1CC2CC(C1)[C@H]1CCCC(=O)N1C2 (some centres not stated),0.1%
O=C(NC1CC1)c1ccccc1OC1CN(Cc2ccc(F)cc2F)C1,-19.8%
Cc1cccc(-n2nnnc2S(C)(=O)=O)c1,11.2µM*
CCN(C(=O)CCC(=O)NCCc1noc(-c2cccnc2)n1)c1ccccc1,-3.1%
COc1ccc(CN2Cc3[nH]cnc3C[C@H]2C(=O)NC2CCCCC2)c2ccccc12,11.2µM*
CC(=O)N1CCCC(c2[nH]ccc2C(=O)N2CCN(c3ncccn3)CC2)C1 (configuration not stated),14.3%
COc1cc(NC(=O)N[C@H]2CO[C@H]3[C@@H]2OC[C@H]3OC(=O)Nc2cccc(C(C)=O)c2)cc(OC)c1,-23.9%
CCc1ccccc1NC(=O)Cn1ccn2nc3c(c2c1=O)CCCC3,2.6%
Cc1ccc2oc3c(c(=O)c2c1)C(c1ccc(O)cc1)N(CCCN(C)C)C3=O (configuration not stated),27.0%
CC(Cc1ccncc1)Nc1nccc(-c2cnn(-c3ccccc3F)c2)n1 (configuration not stated),5.01µM*
CCc1ccc(-n2c(N3CCN(c4cccc(C)c4C)CC3)nc3ccccc3c2=O)cc1,11.2µM*
NC(=O)CNC(=O)c1cc2c(s1)CCN(C(=O)c1ccc(Cl)cc1)C2,i
Cc1cc2nn(-c3ccc(F)cc3)nc2cc1NC(=O)c1cc(Cl)ccc1Cl,28.2%
O=C1CC(c2ccccc2)N(C(=O)CNC(=O)c2nccc3ccccc23)CCCCCCN1 (configuration not stated),0.355µM*
O=C(c1cccc(Cl)c1)N1CCC2(CC1)N=C(c1cccc(Br)c1)NO2,16.2%
COc1cc(C(=O)Nc2nonc2-c2ccc(C)c(C)c2)cc(OC)c1OC,8.2%
CN(Cc1ccccc1)Cc1cn([C@H]2CO[C@H]3[C@@H]2OC[C@@H]3NC(=O)Nc2cccc(C(F)(F)F)c2)nn1,-20.3%
SMILES,Pf Dd2 inh
O=C(NCc1ccccc1)N1CCCC(Cc2noc(-c3ccncc3)n2)C1 (configuration not stated),i
COc1ccc(-c2nc3c(c(-c4ccccc4)n2)CN(C(=O)c2cccc(Cl)c2)CC3)cc1,i
Cc1cc(CNC(=O)Cc2nonc2C)c2[nH]c(-c3ccccc3)c(C)c2c1,2.4%
CC(C)CCNC(=O)C1CCN(C(=O)c2cc3sccc3n2Cc2ccc(Cl)cc2)CC1,12.6µM*
Cc1ccccc1Nc1nn2c(=O)c3ccc(C(=O)N4CCCC(C)C4)cc3nc2s1 (configuration not stated),i
COCCn1c(=O)[nH]c2cc(C(=O)NCc3ccccc3Cl)ccc2c1=O,-17.9%
Cc1nc(-c2cccc(Cl)c2)n(CC(=O)NCCCc2ccccc2)c(=O)c1CCO,i
O=C(NCc1nc(-c2cccc(F)c2)c(-c2ccccn2)[nH]1)N1CCCC1,1.7%
Cc1noc(C)c1[S+](=O)([O-])N1CCc2nc(C(C)C)nc(-c3ccc(O)cc3)c2C1,10µM*
COC1CCCN(Cc2cn(-c3ccc(F)cc3)nc2-c2ccccc2Cl)C1 (configuration not stated),12.6µM*
COCC(=O)Nc1ccc(-c2noc([C@@H]3CCCN3CC(C)C)n2)cn1,11.2µM*
c1ccc(O[C@H]2COCCN(c3nc4ccccc4o3)C2)nc1,-11.4%[44.1 µM]
CCOc1ccc(C(=O)Nc2ccc(S(=O)(=O)Nc3nc(C)cc(C)n3)cc2)cc1OC,8.9%
COc1cc2c(cc1OC)C(COc1ccc3c(C)cc(=O)oc3c1)N(C(=O)c1cccc(OC)c1OC)CC2 (configuration not stated),8.91µM*
CCn1nc(C)c(C(=O)NC(C)c2cnc(-c3ccncc3)nc2C)c1C (configuration not stated),-15.1%
Cc1cc(C(=O)NC2CCCc3c2[nH]c2c(Cl)cccc32)c2c(C)noc2n1 (configuration not stated),i
CCn1cc(C(=O)NCc2ccccc2Cl)c(=O)c2cc(S(=O)(=O)N3CCCCCC3)ccc21,-16.5%
O=C1NC2(CCCN(Cc3ccsc3)C2)COc2ccccc21 (configuration not stated),-0.2%[44.1 µM]
Cc1cccc(Cn2nnc3c(=O)[nH]c(C4CCN(C(=O)c5ccccc5F)CC4)nc32)c1,-18.4%
CNC(=O)[C@@H]1CN(C(=O)Cc2ccsc2)C[C@H]1c1n[nH]c(C)n1,15.9%
O=C1CCN(C(=O)Cc2cccc(F)c2)CCCOCCN1,-4.9%
O=C(Cc1ccc(N(Cc2ccccc2)C(=O)c2ccco2)cc1)N1CCOCC1,i
Cn1ccc2c(C(=O)NCCc3cnc[nH]3)nc(-c3ccccc3)cc21,-27.8%[44.1 µM]
Cc1ccccc1OCCn1cc(C(=O)C2CCCCC2)c2ccccc21,-8.8%
O=C(NCCc1ccccc1)c1cnc2n1CCN(CCc1ccccc1)CC2,11.2%[44.1 µM]
SMILES,Pf Dd2 inh
CC(C)(C)c1ccc(CSC2=Nc3ccccc3C3=NC(CC(=O)NCc4cccs4)C(=O)N23)cc1 (configuration not stated),i
CN1[C@@H](CCC(=O)N2CCN(c3ccccn3)CC2)CNC(=O)[C@@H]2[C@H]1CCN2Cc1cccs1,-16.5%
COc1ccc(NC(=O)N2CCC3(CC2)CC(N(C(=O)NC(C)C)C2CC2)CCO3)cc1 (configuration not stated),i
COc1ccc(F)cc1CN1CCc2[nH]cnc2C1c1cccc(C#N)c1 (configuration not stated),5.62µM*
COCCC(=O)N1CCC2(CC1)CC(N(Cc1ccccc1)C1CC1)CCO2 (configuration not stated),i
COc1cncc([C@@H](NC(=O)c2scc3c2OCCO3)C2CC(O)C2)c1 (some centres not stated),-18.8%
CC(C)c1nnc(C2CN(C(=O)CCc3nc4ccccc4[nH]3)CC23CCOCC3)o1 (configuration not stated),1.8%
COc1cccc(C(=O)N2CCC(N3C[C@H](O)C[C@H]3C(=O)N3CC=C(c4ccccc4)CC3)CC2)c1,0.891µM*
Cc1cc(N2CCCN(C(=O)Nc3nncs3)CC2)ccn1,4.6%
CCOCC(=O)N1CCn2nc(Cc3ccccc3)cc2C1,3.9%
COc1ccc(CNc2cc3c(cn2)CN(C)CCN3C)cc1OC,i
COC(=O)c1scc(-c2ccc(C)cc2)c1S(=O)(=O)N1CCN(c2ccccc2)CC1,0.0%
COc1ccc(-c2nnc3n2N(C(C)=O)C(c2ccc(Cl)c(Cl)c2)=C(C(C)=O)S3)cc1,76.8%
COc1cccc(Cc2nc(C3CC(=O)N(C4CCCCC4)C3)no2)c1 (configuration not stated),i
